JMJD2E inh: qHTS Assay for Inhibitors of Human Jumonji Domain Containing 2E (JMJD2E); JMJD2E catalytic domain, FDH-coupled NADH fluorescence (FDH is formaldehyde dehydrogenase); actives 1.6% (n = 230,000); Potency, µM (highest dose often 57.1 µM), hits mostly inhibitors; Lysine-specific demethylase 4E (Homo sapiens), B2RXH2; further: nearly all actives have a fitted effect of over 50% in size
NPSR antag: qHTS Assay for Antagonists of the Neuropeptide S Receptor: cAMP Signal Transduction; Q6W5P4; CHO-NPSR cells, cAMP TR-FRET, antagonist mode; Potency, µM (highest dose often 38.3 µM), usual class: inhibitors; actives 1% (n = 220,000); AID 1461, 2008; active means well fitted curve in the direction sought with a large enough effect; inconclusive means small, poorly fitted or top-dose-only effect, or another doubt; inactive means no such curve, though single readings can be large; an effect the other way counts as inactive or inconclusive; further: nearly all actives have a fitted effect of over 50% in size
FBPA coupling cs: qHTS Assay for Inhibitors of Fructose-1,6-bisphosphate Aldolase from Giardia Lamblia: Coupling assay counterscreen; activity change, negative = inhibition, % at 58.2 µM, hits read low; coupling enzyme system counterscreen, AmpLite Red fluorescence; actives 0.67% (n = 290,000); in the data active means activity change below about -30%
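Fluorescence at 525 nm excitation and 598 nm emission measured inhibition of the coupled detection system without aldolase. Compounds (at 57.5 uM final) were preincubated 10 min at room temperature with coupling enzyme reagent before a 20 min substrate/AmpLite Red step.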
Sfp inh: qHTS Assay for Inhibitors of Bacillus subtilis Sfp phosphopantetheinyl transferase (PPTase); Potency, µM, usual class: inhibitors; AID 1490, 2009; Biochemical Sfp PPTase activity, qHTS; 4'-phosphopantetheinyl transferase ffp (Bacillus subtilis), Q9F4F7; actives 3.5% (n = 310,000); active means well fitted curve in the direction sought with a large enough effect; inconclusive means small, poorly fitted or top-dose-only effect, or another doubt; inactive means no such curve, though single readings can be large; an effect the other way counts as inactive or inconclusive;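 further: the enzyme is Sfp with the accession as filed and its product quenches rhodamine fluorescence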
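Fluorescence-quenching assay with 15 nM Sfp, 5 uM rhodamine-CoA and 12.5 uM BHQ-2-labelled ybbR peptide in pH 7.6 Hepes/MgCl2 buffer. Enzyme was pre-incubated with compound for 15 min at room temperature. Rate was taken from the 30-min fluorescence change (525/598 nm).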
ALDH1A1 block: qHTS Assay for Inhibitors of Aldehyde Dehydrogenase 1 (ALDH1A1); Potency, µM (series often up to 75.3 µM), hits mostly inhibitors; Purified ALDH1A1, NADH fluorescence, propionaldehyde substrate; actives 7.3% (n = 220,000); Aldehyde dehydrogenase 1A1 (Homo sapiens), P00352
Target sequence (P00352 whole entry, looked up): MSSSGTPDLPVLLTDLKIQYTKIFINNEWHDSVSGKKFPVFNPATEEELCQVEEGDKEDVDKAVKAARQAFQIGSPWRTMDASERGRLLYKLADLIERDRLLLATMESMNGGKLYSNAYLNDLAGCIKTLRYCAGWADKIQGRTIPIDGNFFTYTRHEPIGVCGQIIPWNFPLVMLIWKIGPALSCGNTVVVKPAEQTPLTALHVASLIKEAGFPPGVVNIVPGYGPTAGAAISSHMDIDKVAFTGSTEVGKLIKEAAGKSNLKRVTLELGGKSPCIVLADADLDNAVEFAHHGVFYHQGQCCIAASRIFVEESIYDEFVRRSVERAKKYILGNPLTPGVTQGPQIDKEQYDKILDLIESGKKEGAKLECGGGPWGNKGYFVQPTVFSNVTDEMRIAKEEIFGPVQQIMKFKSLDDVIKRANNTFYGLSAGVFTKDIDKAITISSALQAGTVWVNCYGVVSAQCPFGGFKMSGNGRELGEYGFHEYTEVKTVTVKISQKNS
GoLoco inh red: qHTS Assay for Inhibitors of RGS12 GoLoco Motif Activity (Red Fluorophore) | Potency, µM (top dose mostly 61.6 µM), most hits filed as inhibitors | Gai1:RGS12 GoLoco peptide FP, rhodamine, 10 min | actives 0.44% (n = 230,000); active means well fitted inhibition curve with a large enough effect, not every such curve was filed as active; inactive means no such curve, though single readings can be large or run the other way; further: nearly all actives have a fitted effect of over 30% in size
Numbers stand for hits. An excerpt weighted towards active compounds, which were near 8.5% of everything screened. Unless noted, the call rests on the fitted dose curve; in most records, active means well fitted inhibition curve with a large enough effect (not every such curve was filed as active); inconclusive means small, poorly fitted or top-dose-only effect, or another doubt; inactive means no such curve, though single readings can be large or run the other way.

What do the screens show for `Nc1nnnn1/N=C/c1ccc(F)cc1`?
FBPA coupling cs: inactive; Sfp inh: inactive

Results for Cc1cc(C)cc(OC(=O)COc2ccccc2C)c1 ?
FBPA coupling cs: inactive; Sfp inh: inactive

Results for C(=N\Nc1nn[nH]n1)/c1ccccc1 ?
JMJD2E inh: inactive; NPSR antag: inactive; FBPA coupling cs: inactive; Sfp inh: 44.7µM; ALDH1A1 block: inactive; GoLoco inh red: inactive

What do the screens show for `CCc1ccc(CCC(=O)Nc2nccs2)o1`?
JMJD2E inh: inactive; NPSR antag: inactive; FBPA coupling cs: inactive; Sfp inh: 8.9µM; ALDH1A1 block: 18µM; GoLoco inh red: inactive

Results for Cc1ccc2c(c1)N(CCC(=O)NCc1ccccn1)C(=O)CO2 ?
JMJD2E inh: inactive; NPSR antag: inactive; FBPA coupling cs: inactive; Sfp inh: inactive; ALDH1A1 block: 22µM; GoLoco inh red: inactive

How did COCCCNC(=O)C1=CCN(S(=O)(=O)c2ccc(OC)cc2)CC1 do in these assays?
Sfp inh: inactive

What do the screens show for `O=C1C(=C(c2ccccc2)c2ccccc2)Nc2ccccc21`?
JMJD2E inh: inactive; NPSR antag: 12.6µM; FBPA coupling cs: inactive; Sfp inh: inactive; ALDH1A1 block: 0.708µM; GoLoco inh red: inactive

What do the screens show for `C[C@@H]1CC[C@]2(C(=O)O)CC[C@]3(C)C(=CCC4[C@@]5(C)C[C@@H](O)[C@H](O)[C@@](C)(CO)C5[C@H](O)C[C@]43C)C2[C@H]1C` (stereo partly specified)?
FBPA coupling cs: inactive; Sfp inh: inactive; ALDH1A1 block: inactive; GoLoco inh red: inactive

What do the screens show for `Cc1cc(C)n(C2CC(=O)N(c3ccc(Cl)c(Cl)c3)C2=O)n1` (stereo unspecified)?
JMJD2E inh: inactive; NPSR antag: inactive; FBPA coupling cs: inactive; Sfp inh: inactive; ALDH1A1 block: inconclusive; GoLoco inh red: inactive

Results for CSc1ncccc1C(=O)OCc1ccccc1Cl ?
JMJD2E inh: inactive; NPSR antag: inactive; FBPA coupling cs: inactive; Sfp inh: inactive; ALDH1A1 block: inconclusive; GoLoco inh red: inactive

Results for Cc1ccc(C(=O)NC(=S)Nc2ccc(S(=O)(=O)N(C)c3ccccc3)cc2)cc1 ?
JMJD2E inh: inactive; NPSR antag: inconclusive; FBPA coupling cs: inactive; Sfp inh: inactive; ALDH1A1 block: 11µM; GoLoco inh red: inactive

What do the screens show for `CC1CCCN(c2ncnc3c2cnn3-c2ccccc2)C1` (stereo unspecified)?
JMJD2E inh: inactive; NPSR antag: inactive; FBPA coupling cs: inactive; Sfp inh: 89.1µM; GoLoco inh red: inactive

Results for COc1ccc(CNC(=O)CCCn2nc(C)c3c(C)n(-c4ccc(C)cc4)nc3c2=O)cc1 ?
FBPA coupling cs: inactive; Sfp inh: inactive

What do the screens show for `CC(C)[C@H](N)C(=O)N[C@@H](CCC(N)=O)C(=O)NCC(=O)N[C@@H](CCC(=O)O)C(=O)N[C@@H](CCC(=O)O)C(=O)N[C@@H](CO)C(=O)N[C@@H](CC(N)=O)C(=O)N[C@@H](CC(=O)O)C(=O)N[C@@H](CCCCN)C(=O)O`?
FBPA coupling cs: inactive; Sfp inh: inactive

What do the screens show for `CCCCOCC1CN(c2ccccc2)C(=O)CS1` (stereo unspecified)?
JMJD2E inh: inactive; NPSR antag: inactive; FBPA coupling cs: inactive; Sfp inh: inactive; ALDH1A1 block: 12.6µM; GoLoco inh red: inactive

What do the screens show for `Cc1ccc(C(C(=O)NC(C)(C)C)N(Cc2ccco2)C(=O)Cn2nnc(-c3cccs3)n2)cc1` (stereo unspecified)?
JMJD2E inh: inactive; NPSR antag: inactive; FBPA coupling cs: inactive; Sfp inh: inactive; ALDH1A1 block: inactive; GoLoco inh red: inactive

How did COCCNc1ncnc2ccc(-c3cccc(OC)c3)cc12 do in these assays?
FBPA coupling cs: inactive; Sfp inh: inactive; ALDH1A1 block: inconclusive; GoLoco inh red: inactive

Results for O=C(CSc1ccc(-c2ccco2)nn1)NC1CCCC1 ?
JMJD2E inh: inconclusive; NPSR antag: inactive; FBPA coupling cs: inactive; Sfp inh: inactive; ALDH1A1 block: 35.5µM; GoLoco inh red: inactive

Results for COc1ccc(C(=O)CSc2ccc(-c3ccccc3)nn2)cc1 ?
JMJD2E inh: inactive; NPSR antag: inactive; FBPA coupling cs: inactive; Sfp inh: inactive; ALDH1A1 block: 7.9µM; GoLoco inh red: inactive

How did NC(N)=N/N=C/c1cc([N+](=O)[O-])ccc1O do in these assays?
JMJD2E inh: inactive; NPSR antag: inactive; FBPA coupling cs: inactive; Sfp inh: inactive; ALDH1A1 block: inconclusive; GoLoco inh red: inactive

How did COc1ccc(Cl)cc1NC(=O)C(OC)c1ccccc1 (stereo unspecified) do in these assays?
JMJD2E inh: inactive; NPSR antag: inconclusive; FBPA coupling cs: inactive; Sfp inh: inconclusive; ALDH1A1 block: 1.6µM; GoLoco inh red: inactive

What do the screens show for `CC(=O)Nc1sc(C)c(C)c1C(=O)OC(C)C`?
JMJD2E inh: inactive; NPSR antag: inactive; FBPA coupling cs: inactive; Sfp inh: inactive; ALDH1A1 block: 22µM; GoLoco inh red: inactive

What do the screens show for `O=C(c1ccccc1F)N1CCN(c2ccc([N+](=O)[O-])c(NCc3cccnc3)c2)CC1`?
JMJD2E inh: inactive; NPSR antag: inactive; FBPA coupling cs: inactive; Sfp inh: inactive; ALDH1A1 block: 7.9µM; GoLoco inh red: inactive

How did CCCCc1n[nH]c(=S)n1Cc1ccc(Cl)cc1 do in these assays?
JMJD2E inh: inactive; NPSR antag: inactive; FBPA coupling cs: inactive; Sfp inh: inactive; ALDH1A1 block: inactive; GoLoco inh red: inactive

Results for Nc1ccc(Nc2ccccc2N)cc1 ?
JMJD2E inh: inconclusive; NPSR antag: inactive; FBPA coupling cs: -31; Sfp inh: inactive; ALDH1A1 block: inactive; GoLoco inh red: inactive

What do the screens show for `O=C1C(c2c(O)[nH]c3ccccc23)=Nc2ccccc21`?
JMJD2E inh: inactive; NPSR antag: inactive; FBPA coupling cs: inactive; Sfp inh: inactive; ALDH1A1 block: inactive; GoLoco inh red: inactive

Results for CCOc1ccc(N2C(=O)CC(Sc3ncccn3)C2=O)cc1 (stereo unspecified) ?
JMJD2E inh: inactive; NPSR antag: inactive; FBPA coupling cs: inactive; Sfp inh: inactive; ALDH1A1 block: 22µM; GoLoco inh red: inactive

How did COc1cc(OC)cc(C(=O)N2CCN(Cc3cccc(F)c3)CC2)c1 do in these assays?
JMJD2E inh: inconclusive; NPSR antag: inactive; FBPA coupling cs: inactive; Sfp inh: inactive; ALDH1A1 block: inconclusive; GoLoco inh red: inactive

How did Cc1ccc(-c2n[nH]c(=S)n2/N=C/c2ccc(C)o2)cc1 do in these assays?
JMJD2E inh: inactive; NPSR antag: inactive; FBPA coupling cs: inactive; Sfp inh: 71µM; ALDH1A1 block: inconclusive; GoLoco inh red: inactive
